The values below come from PubChem BioAssay AID1851 (National Center for Advancing Translational Sciences (NCATS), 2009).

What is called AC50 is the midpoint of the concentration-response curve, whichever way the signal moves.

The whole screen tested about 16,000 compounds, of which about 4,000 (25%) were called active. About 26% were inconclusive and are not listed. These entries were drawn from the full list. Unmarked numbers belong to inactive results. Calls follow the shape of the dose curve; as a rule, active = well fitted curve in the direction sought with a large enough effect; inconclusive = small, poorly fitted or top-dose-only effect, or effect the other way; inactive = no such curve, though single readings can be large or run the other way.
% is scaled to controls: 0 for no effect and ±100 for the full control effect.

The target of the experiment is Cytochrome P450 2C9 (Homo sapiens) (UniProt P11712). The experiment is described as follows: Cytochrome panel assay with activity outcomes. Conditions: recombinant CYP, pro-luciferin dealkylation, luminescence, p450-cyp2c9; series mostly up to 57.1 µM.
Sequence of Cytochrome P450 2C9 (Homo sapiens) (P11712 whole entry, looked up): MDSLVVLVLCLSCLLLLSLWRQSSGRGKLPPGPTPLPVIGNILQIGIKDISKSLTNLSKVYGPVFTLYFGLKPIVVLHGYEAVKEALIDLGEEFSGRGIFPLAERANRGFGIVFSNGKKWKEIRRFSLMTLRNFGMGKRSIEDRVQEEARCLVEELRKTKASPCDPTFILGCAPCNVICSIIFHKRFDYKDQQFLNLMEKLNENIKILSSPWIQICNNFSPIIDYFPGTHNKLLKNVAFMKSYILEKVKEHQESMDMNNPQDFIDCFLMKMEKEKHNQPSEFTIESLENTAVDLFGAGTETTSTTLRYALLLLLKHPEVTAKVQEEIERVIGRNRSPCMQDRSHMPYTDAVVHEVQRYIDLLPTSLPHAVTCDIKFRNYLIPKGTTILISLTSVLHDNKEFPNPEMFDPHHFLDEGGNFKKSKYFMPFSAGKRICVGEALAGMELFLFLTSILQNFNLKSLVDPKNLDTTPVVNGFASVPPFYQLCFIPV
Take `CC[C@](N)(C(=O)O)C(C)C`: the activity, negative = inhibition was 1.15% [at 11.4 µM].

As for `O=C(CSc1ccc(Cl)cc1)Nc1ccc(N2CCN(C(=O)c3ccc(Cl)cc3)CC2)cc1`, the AC50 is 5.01 µM (active).

Turning to `CC(C)C(=O)Nc1ccc(NC(=O)c2cccnc2)cn1`, the AC50 result is “inactive”. As to `O=CN1CCN(C[C@H](O)CN2CCCCC2)CC1`, the activity, negative = inhibition was -3.16% [at 11.4 µM]. Consider `O=C1CCCc2ccccc2N1Cc1cccc(Cl)c1`, for which the AC50 was 5.01 µM (active). Regarding `CN(C(=O)c1cnc(N2CCN(c3ncccn3)CC2)c2ccccc12)c1ccc(Cl)cc1`, the AC50 is 5.01 µM (active). As to `Cc1c(NC(=O)Cn2ccc([N+](=O)[O-])n2)c(=O)n(-c2ccccc2)n1C`, the AC50 entry is “inactive”.

Consider `CCCn1nnnc1NC(=O)COc1ccc(Cl)cc1C`, for which the AC50 was 10 µM (active). On to `NCCCNCCCCNCCCN`, for which the AC50 entry is “inactive”.

`N[C@@H](CO)C(=O)O`: the AC50 result is “inactive”.

For `CCNc1ncc2nc(-c3cccc(C#N)c3)c(=O)n(C)c2n1`, the AC50 entry is “inactive”. On to `O=C(O)Cc1ccc2ocnc2c1`, for which the AC50 result is “inactive”. In the case of `CCCC[C@@H]1C[C@H]1C(NC(=O)c1ccccc1)c1ccccc1C(F)(F)F` (stereo not given in full), the AC50 is 1.26 µM (active).

For `c1ccc(Nc2ncncc2-c2ccc3c(c2)OCO3)cc1`, the activity, negative = inhibition is -20.1% [at 2.29 µM]. Regarding `Fc1ccc(COc2ccc(Br)cc2CNCc2ccncc2)cc1`, the concentration at half-maximal activity (AC50) is 3.98 µM (active). Regarding `Cc1ccc2c(CC(=O)OCc3cc(=O)n4c(n3)sc3ccccc34)coc2c1`, the AC50 is 7.94 µM (active). Turning to `Cc1ccc(CNC(=O)Cc2csc(Nc3nc(=S)[nH]c4ccccc34)n2)cc1`, the half-maximal activity concentration (AC50) was 0.891 µM (active).

On to `CO/N=C(\C)CCN1CCCCc2nc(C)c(C)cc21`, for which the activity, negative = inhibition is 8.57% [at 11.4 µM]. `CCN(CC(=O)O)CC(=O)O`: the activity, negative = inhibition was 8.87% [at 11.4 µM].

With `O=c1c(-c2ccc(F)c(F)c2)nc2cncnc2n1C1CC1`, the AC50 entry was “inactive”.

Take `Cc1cccc(N(C)S(=O)(=O)c2ccc3[nH]c(=O)c(=O)[nH]c3c2)c1`: the AC50 is 4.47 µM (active). `COC(=O)c1cc2n(n1)CCN(Cc1ccccc1F)C2=O`: the concentration at half-maximal activity (AC50) was 10 µM (active). With `C=CCCCCCCCCC(=O)Nc1c[nH]c(=O)[nH]c1=O`, the AC50 result was “inactive”.

As for `COC(=O)CCC(=O)Nc1cccc2ccccc12`, the AC50 result is “inactive”. Regarding `COc1cccc(NC(=O)COC(=O)c2c3c(nc4ccccc24)CCC(C)C3)c1` (stereo not given), the half-maximal activity concentration (AC50) is 11.2 µM (active).

On to `CN(C)C(=O)c1ccc(-c2nc(Nc3ccncc3)c3ccccc3n2)cc1`, for which the activity, negative = inhibition was -8.55% [at 2.29 µM]. In the case of `CC(=O)N[C@H](c1ccccc1)[C@@]1(C)C[C@@H]1[C@@H](C)C(=O)Nc1ccc2ccccc2c1`, the AC50 was 10 µM (active). Regarding `O=C(Nc1cccnc1Cl)C1c2ccccc2Oc2ccccc21`, the AC50 was 1.12 µM (active).

Regarding `COc1ccc(CCn2c(C)cc(C(=O)CSc3nc(N)cc(=O)[nH]3)c2C)cc1`, the concentration at half-maximal activity (AC50) was 8.91 µM (active). Turning to `COc1ccc(-c2nc3cnc(N(C)C)nc3n(C[C@H]3CCCO3)c2=O)cc1`, the AC50 result was “inactive”.

`CCN1CCc2nc(N)oc2CC1`: the AC50 result is “inactive”. Consider `CCC(Sc1nc(=O)cc(N)n1CCc1ccccc1)C(=O)Nc1ccccc1C#N` (stereo not given), for which the AC50 was 2.51 µM (active). As for `COc1ccc(C(=O)N2CC3(CC(c4ccc(Cl)cc4)=NO3)C[C@H]2C(=O)NCC(N)=O)cc1` (stereo not given in full), the AC50 result is “inactive”.

As to `OC[C@@H]1O[C@H](n2cnc3c(/C=C(\O)c4ccccc4)ncnc32)[C@H](O)[C@@H]1O`, the activity, negative = inhibition was 0.392% [at 11.4 µM]. For the molecule `Cc1ccc(S(N)(=O)=O)cc1NC(=O)/C=C/c1cccs1`, the AC50 result was “inactive”. Turning to `c1ccc(CCNCc2ccco2)nc1`, the activity, negative = inhibition is 0.412% [at 11.4 µM]. Take `CN1CCC(=C2c3ccccc3Sc3ccccc32)CC1`: the AC50 entry was “inactive”. `CN(C)c1ncc2nc(-c3cccs3)c(=O)n(CCc3ccccc3)c2n1`: the AC50 entry is “inactive”.

For the molecule `CC(C)NC(=O)N1CCCC2(CCN(C(=O)c3csnn3)CC2)C1`, the AC50 result was “inactive”.

For `O=C1c2ccccc2S(=O)(=O)N1CCCCN1CCN(c2ncccn2)CC1`, the AC50 result is “inactive”. Same read-out and setting: for `CCn1c(SCC(=O)Nc2ccccc2C(=O)OC)nnc1-c1ccc(N)cc1` the value was 22.4 µM (active); for `Cc1ccc(NC(=O)c2sc3ccccc3c2Cl)nc1`, “inactive”.

For the molecule `O=C(CN1CCN(c2ncccn2)CC1)NCCC1=CCCCC1`, the concentration at half-maximal activity (AC50) was 3.55 µM (active). On to `Cc1ccc(C(c2nnnn2C2CCCC2)N2CCN3CCCC3C2)cc1` (stereo not given), for which the AC50 result was “inactive”. For `COc1c2c(nc3ccccc13)O[C@@H]([C@@](C)(O)CO)C2`, the AC50 entry was “inactive”.

Consider `COCCn1c(=O)c(-c2cccs2)nc2cnc(Oc3ccccc3)nc21`, for which the concentration at half-maximal activity (AC50) was 3.98 µM (active). For the molecule `CC1(C)S[C@@H]2[C@H](NC(=O)[C@@H](N)c3ccccc3)C(=O)N2[C@H]1C(=O)O[C@H]1OC(=O)c2ccccc21`, the AC50 entry is “inactive”.

Turning to `CSC(=NC#N)N1CCN(c2ccc(Cl)cc2)CC1`, the AC50 was 5.01 µM (active).

Take `COCCn1c(=O)c(-c2ccccc2)nc2cnc(Nc3cccc(OC)c3)nc21`: the AC50 result was “inactive”. Same read-out and setting: for `COc1cccc(OC)c1/C(O)=C(\C#N)c1nc2ccccc2[nH]1` the value was 11.2 µM (active); for `O=C(NN1C(=O)c2ccccc2C1=O)C1CCCCC1`, “inactive”.

With `COc1ccc(C/C(N)=N/OC(=O)Cc2ccccc2)cc1OC`, the AC50 result is “inactive”. With `Cn1sc(NC(=O)c2ccccc2)nc1=O`, the AC50 is 14.1 µM (active). Regarding `COc1cccc(Nc2ncc3ncc(=O)n(C)c3n2)c1`, the AC50 entry is “inactive”. In the case of `OC1CC2CC[C@H](C1)N2CCCN1c2ccccc2Sc2ccc(Cl)cc21` (stereo not given in full), the activity, negative = inhibition is 8.65% [at 11.4 µM]. With `CN(C)CC[C@@H](c1ccccc1)c1ccccn1`, the AC50 entry is “inactive”. Turning to `COC(=O)C/C=C\[C@@H](C)[C@@H](/C=N\O[C@@H](C)CN1CCCCc2nc(C)c(C)cc21)NS(=O)(=O)c1ccc(C)cc1`, the activity, negative = inhibition was -13.5% [at 11.4 µM]. For the molecule `C[C@]1(OC(=O)/C=C\c2ccccc2)C[C@@H](O)[C@@]2(O)C=CO[C@@H](O[C@H]3O[C@@H](CO)[C@@H](O)[C@@H](O)[C@@H]3O)[C@H]21`, the AC50 entry is “inactive”. Consider `Cc1nnc(SCC(=O)NCC2CCCCC2)n(N)c1=O`, for which the AC50 result was “inactive”. For the molecule `COc1ccccc1-c1cc(C(F)(F)F)nc(S(=O)(=O)CCCC(=O)NC(C)C)n1`, the AC50 entry is “inactive”. Turning to `COC(=O)N1CCC2(CCCN(c3ccc(-c4ccccc4)cc3)C2)CC1`, the half-maximal activity concentration (AC50) is 15.8 µM (active). For the molecule `COc1ccc2[nH]c(=O)c(NC(N)=S)nc2c1`, the AC50 result was “inactive”. Take `COC(=O)[C@H]1C[C@@H]1[C@H](NC(=O)c1cnccn1)c1ccccc1`: the AC50 entry is “inactive”. Turning to `O=C(O)c1cc(N=Cc2ccccc2O)cc(C(=O)O)c1`, the activity, negative = inhibition is 7.44% [at 11.4 µM]. `COc1cc(N)c(Cl)cc1C(=O)OCCCN1CCCCC1`: the AC50 entry was “inactive”. For the molecule `COc1cccc(Cn2c(=O)cnc3cncnc32)c1`, the concentration at half-maximal activity (AC50) is 31.6 µM (active). On to `O=C(/C=C/c1ccco1)Nc1ccc(Oc2ccccc2)cc1`, for which the AC50 is 5.01 µM (active). On to `S=c1c2[nH]cnc2ncn1CCSc1ncnc2nc[nH]c12`, for which the activity, negative = inhibition was -0.398% [at 11.4 µM]. Same read-out and setting: the figure for `O=C(O)[C@@H]1[C@H](C(=O)O)[C@H]2C(=O)C=C[C@H]1N2Cc1ccccc1` is 4.11% [at 11.4 µM].

Consider `Cn1c(=O)c2c(ncn2CC(COCc2ccccc2Cl)OCc2ccccc2Cl)n(C)c1=O` (stereo not given), for which the AC50 was 15.8 µM (active). For the molecule `Cn1cccc1C(=O)N1CCC2(CC1)CCN(c1ccccc1)CC2`, the AC50 entry is “inactive”.

Consider `Cc1cc(NC(=O)CSc2nc3ccsc3c(=O)n2Cc2ccccn2)n[nH]1`, for which the half-maximal activity concentration (AC50) was 28.2 µM (active). With `O=C(CCC(=O)OCc1ccc(C(=O)Oc2ccccc2)cc1)Nc1cccc2ccccc12`, the half-maximal activity concentration (AC50) is 15.8 µM (active). For the molecule `NC(N)=NC(N)=Nc1cccc(Cl)c1`, the AC50 entry was “inactive”. Turning to `Cc1cccc(N(CC(=O)N2CCOCC2)S(C)(=O)=O)c1`, the AC50 entry was “inactive”.

On to `OC(c1ccccc1)(c1ccc(F)cc1)C(c1ccccc1)N1CCOCC1` (stereo not given), for which the concentration at half-maximal activity (AC50) was 11.2 µM (active). Consider `CCOC(=O)Nc1ccc(C(=O)NCC2CCCO2)cc1` (stereo not given), for which the AC50 result was “inactive”.

In the case of `CC(=O)Nc1sc2c(c1C(N)=O)CCCC2`, the AC50 result is “inactive”. With `O=c1c(-c2cc(F)cc(F)c2)nc2cnc(N3CCOCC3)nc2n1C[C@H]1CCCO1`, the AC50 entry is “inactive”. On to `C=C(NC(=O)C(=C)NC(=O)c1csc(C2=N[C@@H]3c4csc(n4)[C@@H]4NC(=O)c5csc(n5)[C@@H]([C@](C)(O)[C@H](C)O)NC(=O)[C@@H]5CSC(=N5)/C(=C/C)NC(=O)[C@@H]([C@H](C)O)NC(=O)c5csc(n5)[C@]3(CC2)NC(=O)[C@@H](C)NC(=O)C(=C)NC(=O)[C@@H](C)NC(=O)[C@@H]([C@@H](C)CC)N[C@H]2C=Cc3c([C@H](C)O)cc(nc3[C@@H]2O)C(=O)O[C@H]4C)n1)C(N)=O`, for which the AC50 result is “inactive”. `CCNc1ncc2nc(CCc3ccccc3)c(=O)n(Cc3cccc(OC)c3)c2n1`: the AC50 result was “inactive”. Consider `CO[C@@H]1COC(=O)[C@@H](CCSC)NC(=O)C/C=C\[C@@H](C)COC(=O)[C@H](C)NC(=O)C/C=C\[C@H]1C`, for which the activity, negative = inhibition was 10% [at 11.4 µM]. For the molecule `CN1C(C(=O)Nc2ccccn2)=C(O)c2ccccc2S1(=O)=O`, the AC50 is 3.98 µM (active). In the case of `CC1=N/C(=C\c2ccc([N+](=O)[O-])cc2)C(=O)N1c1ccc(Cl)cc1`, the AC50 entry was “inactive”. Regarding `Cc1ccc(NCC(=O)N/N=C/c2ccc(OC(=O)c3ccco3)cc2)cc1`, the AC50 was 8.91 µM (active).

In the case of `O=C(O)c1cc(-c2ccncc2)nc2ccccc12`, the activity, negative = inhibition was -29.2% [at 11.4 µM].

Take `CC(=O)Nc1ccc(S(=O)(=O)NCCc2ccc(F)cc2)cc1`: the AC50 result was “inactive”. Take `O=C(O)[C@@H](Cc1c[nH]c2ccccc12)C(=O)NO`: the activity, negative = inhibition is -10.3% [at 11.4 µM].

As for `CC(C)OC(=O)c1cc2c(ccn2C)n1CC(=O)N1CCC(Cc2ccccc2)CC1`, the concentration at half-maximal activity (AC50) was 14.1 µM (active). `CCN1/C(=C/c2ccc3cccc(C)c3[n+]2CC)Sc2ccccc21`: the AC50 result is “inactive”. Take `COc1ccc([C@H]2Sc3ccccc3N(CCN(C)C)C(=O)[C@H]2OC(C)=O)cc1`: the AC50 entry was “inactive”.

For `COCCNC(=O)CCn1nc(-c2ccc(Cl)cc2)ccc1=O`, the AC50 entry was “inactive”. For the molecule `CCCC[C@@H]1C[C@H]1C(NC(=O)c1ccco1)c1ccccc1` (stereo not given in full), the concentration at half-maximal activity (AC50) was 15.8 µM (active).

With `CSCC[C@@H]1NC(=O)C/C=C\[C@@H](C)COC(=O)[C@@H](C)COC1=O`, the activity, negative = inhibition is 14.5% [at 11.4 µM]. In the case of `C=CC[N+]1(CC#CCOC(c2ccccc2)c2ccccc2)CCOCC1`, the AC50 result is “inactive”.
